Test results reported in PubChem BioAssay (Tox21).
Active and inactive are the calls of the source. Entries that show only a call come without a potency. Calls come from the whole dose curve; as a rule, active = well fitted curve in the direction sought with a large enough effect in the repeat runs; inconclusive = weak or mixed curves; inactive = flat fitted curve, though single readings scatter.

Assay: qHTS assay to test for compound auto fluorescence at 535 nm (green) in HepG2 cells (AID 720675)
Details: green autofluorescence 485/535 nm, 1 h; series mostly up to 46 µM
Source text: National Center for Advancing Translational Sciences [NCATS]
NIH Chemical Genomics Center [NCGC]
U.S. Environmental Protection Agency [EPA]
National Institutes of Environmental Health Sciences [NIEHS]
National Toxicology Program [NTP]
U.S. Food and Drug Administration [FDA]
Compound auto fluorescence often interferes with screening of the compound library against various biological targets and signaling pathways. Some of these compounds may have fluorophoric properties. Such properties may interfere with the assay outputs resulting in false positives and/or negatives. To decrease such complications and ensure the compound activities are relevant in terms of biological response, the Tox21 10K compound library was screened for auto fluorescence.
From the fluorophores used as reporter signals in our screening assays, the auto fluorescence equivalencies of compounds against three fluorophores have been evaluated: Triamterene, Fluorescein and Rose Bengal sodium for blue, green and red fluorescence, respectively. The fluorescence intensities were measured using Excitation/Emission wavelengths at 405/460nm, 485/535nm and 540/590nm for blue, green and red labels, respectively. This assay includes the green fluorescence data.
Tox21 Assay Protocol Summary:
2,000 HepG2 cells in 5 uL of culture medium (MEM containing 10% FBS) per well were dispensed into black wall/clear bottom 1536-well plates using a Multidrop Combi Dispenser (ThermoFisher Scientific, Waltham, MA). The assay plates were incubated overnight at 37 C to allow cell attachment to the well bottom, followed by the transfer of 23 nL compound or DMSO vehicle by a pintool work station (Kalypsys , San Diego, CA). After the assay plates were incubated for 1 hr at 37 C and 5% CO2, fluorescence intensities in the assay plates were measured by an Envision (PerkinElmer, Shelton, CT) plate reader using three labels for measuring blue, green and red fluorescence at […] 460, 535 and 590 nm respectively.

Row | Structure (SMILES) | Potency
1 | CS(=O)(=O)OCCCNCCCOS(C)(=O)=O | inactive
2 | CS(=O)(=O)NC(=O)CCC/C=C\C[C@H]1C(=O)C[C@@H](O)[C@@H]1/C=C/[C@H](O)COc1ccccc1 | inactive
3 | Nc1c(Br)cc(Br)cc1CNC1CCC(O)CC1 (stereo not given) | inactive
4 | CC[C@@]1(O)C[C@H](O[C@H]2C[C@H](N(C)C)[C@H](O[C@H]3C[C@H](O)[C@H](O[C@H]4CCC(=O)[C@H](C)O4)[C@H](C)O3)[C@H](C)O2)c2c(cc3c(c2O)C(=O)c2c(O)cccc2C3=O)[C@H]1C(=O)OC | inactive
5 | CCOC(=O)[C@H](CCc1ccccc1)N[C@H]1CCCN2CCC[C@@H](C(=O)O)N2C1=O | inactive
6 | CN1CCC(CN2c3ccccc3Sc3ccccc32)C1 (stereo not given) | inactive
7 | O=C1O[C@H]2[C@H](O)[C@@H]1OC(O)[C@H]2O (stereo not given in full) | inactive
8 | CC[C@]1(O)CC2CN(CCc3c([nH]c4ccccc34)[C@@](C(=O)OC)(c3cc4c(cc3OC)N(C)[C@H]3[C@@](O)(C(N)=O)[C@H](O)[C@]5(CC)C=CCN6CC[C@]43[C@@H]65)C2)C1 (stereo not given in full) | inactive
9 | O=C(CCCN1CCC(C(=O)c2ccc(F)cc2)CC1)c1ccc(F)cc1 | inactive
10 | COc1ccc(-c2noc(CC(=O)O)c2-c2ccc(OC)cc2)cc1 | inactive
11 | CC(=O)O[C@]1(C(C)=O)CC[C@H]2[C@@H]3CCC4=CC(=O)CC[C@]4(C)[C@@]3(F)[C@@H](O)C[C@@]21C | inactive
12 | O=C(OCCO)c1ccccc1O | inactive
13 | Cc1ccc(S(=O)(=O)NC(=O)N[C@@H](C)Cc2ccccc2)cc1 | inactive
14 | C/C(=C(\CCOC(=O)c1ccccc1)SS/C(CCOC(=O)c1ccccc1)=C(/C)N(C=O)Cc1cnc(C)nc1N)N(C=O)Cc1cnc(C)nc1N | inactive
15 | COc1ccccc1N1CCN(CCCC(=O)c2ccc(F)cc2)CC1 | inactive
16 | CCCC(=O)Nc1ncnc2c1ncn2[C@@H]1O[C@@H]2COP(=O)(O)O[C@H]2[C@H]1OC(=O)CCC | inactive
17 | O=P(O)(O)C(Sc1ccc(Cl)cc1)P(=O)(O)O | inactive
18 | CC(CC(c1ccccc1)c1ccccc1)NC(C)(C)C (stereo not given) | inactive
19 | CC1CCC(NC(=O)N(CCCl)N=O)CC1 (stereo not given) | inactive
20 | O=S(=O)(O)Oc1ccc(C(c2ccc(OS(=O)(=O)O)cc2)c2ccccn2)cc1 | inactive

Row | Structure (SMILES) | Potency
21 | O=C(OCc1ccccc1)c1cccnc1 | inactive
22 | CCOC(=O)[C@H](CS)NCCN[C@@H](CS)C(=O)OCC | inactive
23 | C[C@H](O)[C@H](O)[C@H]1CNc2nc(N)[nH]c(=O)c2N1 | inactive
24 | CCCCc1cc2c(=O)c(C(=O)OC)c[nH]c2cc1OCc1ccccc1 | inactive
25 | C/C1=C2N=C(/C=C3N=C(/C(C)=C4\[N-][C@@](C)([C@@H]5N=C1[C@](C)(CCC(=O)NCC(C)OP(=O)(O)O[C@H]1[C@@H](O)[C@@H](n6cnc7cc(C)c(C)cc76)O[C@@H]1CO)[C@H]5CC(N)=O)[C@@](C)(CC(N)=O)[C@@H]4CCC(N)=O)[C@@](C)(CC(N)=O)[C@@H]\3CCC(N)=O)C(C)(C)[C@@H]/2CCC(N)=O.CC(=O)O.[Co] (stereo not given in full) | inactive
26 | C[N+]1(C)CCN(CC(O)(c2ccccc2)C2CCCCC2)CC1 (stereo not given) | inactive
27 | CCCC(CCC)C(N)=O | inactive
28 | CCC(=O)NS(=O)(=O)c1ccc(-c2c(-c3ccccc3)noc2C)cc1 | inactive
29 | c1ccc2c(c1)Sc1ccccc1N2CCN1CCCC1 | inactive
30 | CC(C)NCC(O)COc1ccccc1-n1cccc1 (stereo not given) | inactive
31 | CC(=O)OCC(=O)[C@@]1(O)[C@H](C)C[C@H]2[C@@H]3C[C@H](F)C4=CC(=O)C=C[C@]4(C)[C@H]3[C@@H](O)C[C@@]21C | inactive
32 | C[C@]12CCC(=O)C=C1CC[C@@H]1[C@@H]2[C@@H](O)C[C@@]2(C)[C@H]1CC[C@]2(O)C(=O)COP(=O)(O)O | inactive
33 | CCCCCCCN(CC)CCCC(O)c1ccc(NS(C)(=O)=O)cc1 (stereo not given) | inactive
34 | CC(=O)[C@@]1(O)CC[C@H]2[C@@H]3C=C(Cl)C4=CC(=O)[C@@H]5C[C@@H]5[C@]4(C)[C@H]3CC[C@@]21C | inactive
35 | Cc1cc(C)c(NC(=O)C[C@H](CC(=O)O)c2cccc3ccccc23)c(C(=O)N2CCC3(CCCC3)CC2)c1 | inactive
36 | CC[C@H](CC[C@@H](C)[C@H]1CC[C@H]2[C@@H]3CC=C4C[C@@H](O)CC[C@]4(C)[C@H]3CC[C@]12C)C(C)C | inactive
37 | CCCCC(O)c1ccccc1 (stereo not given) | inactive
38 | COc1ccc(CCNC[C@H](O)c2ccc(O)cc2)cc1OC | inactive
39 | C=Cc1c(C)c2cc3nc(cc4[nH]c(cc5nc(cc1[nH]2)C(C)=C5CCC(=O)OC)c(CCC(=O)O)c4C)[C@@]1(C)C3=CC=C(C(=O)OC)[C@H]1C(=O)OC | inactive
40 | CCCCCCOc1ccc(C(=N)N(CCCC)CCCC)c2ccccc12 | inactive
